Out of some 69,000 compounds screened, about 420 (0.61%) showed an effect of 50% or more. The list comes from a sample in which strong results are over-represented; it also holds similar structures and randomly drawn compounds.

The target in the assay is T1, Histidine--tRNA ligase (Leishmania infantum) (UniProt A4I591).
T1 sequence (whole entry): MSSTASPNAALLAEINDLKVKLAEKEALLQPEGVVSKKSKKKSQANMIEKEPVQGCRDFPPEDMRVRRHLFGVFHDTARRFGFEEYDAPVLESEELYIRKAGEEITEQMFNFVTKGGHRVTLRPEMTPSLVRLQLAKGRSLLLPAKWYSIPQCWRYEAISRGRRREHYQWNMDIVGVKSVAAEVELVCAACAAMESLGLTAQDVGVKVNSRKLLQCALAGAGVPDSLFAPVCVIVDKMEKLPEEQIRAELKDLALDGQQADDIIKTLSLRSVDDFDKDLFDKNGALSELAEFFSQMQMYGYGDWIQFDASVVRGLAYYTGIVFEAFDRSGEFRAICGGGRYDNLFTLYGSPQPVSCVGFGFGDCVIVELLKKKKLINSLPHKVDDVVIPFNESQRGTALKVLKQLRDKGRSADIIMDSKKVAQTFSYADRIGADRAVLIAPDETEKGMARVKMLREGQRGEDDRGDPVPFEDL
As to the kind of experiment: Leishmania infantum Histidine tRNA synthetase (LdHisRS). It is filed as functional. More on the design: scale not given: in the data most compounds retested in dose-response had high values. The conditions noted are these: 30 µM.
`CC(CCc1cccn1C)NC(=O)Nc1cccn(C)c1=O` (centres undefined): the Percent Effect worked out at 38.4%.
The figure for `Cc1cc(C(=O)N2CC[C@@H]3CO[C@@H](CN4CCCC4)[C@@H]3C2)no1` is -2.63%; for `COc1cccc(-c2n[nH]c3c2CN(C(=O)c2ccncc2)CC3)c1` it is 0%; for `COC[C@@]12CCC[C@@H]1CN(C(=O)CN(C)C)C2` it is 5.77%.
The figure for `CC(=O)c1c(C)nn(CC(=O)Nc2ccc(F)cc2)c1C` is 15.7%; for `Nc1nc(N2CCCC(COc3ccc(F)cc3)C2)c2nc[nH]c2n1` (centres undefined) it is 81.9%; for `Cc1nc(CN2CCO[C@@H]3CN(C(=O)CC4CC4)CC[C@@H]3C2)cs1` it is 12.7%.
Regarding `Cn1cc(NC(=O)c2ccccn2)cc(Br)c1=O`, the Percent Effect worked out at 15.4%.
As for `CCCc1ccc(CN2CCN(C(=O)NCC)[C@H]3CS(=O)(=O)C[C@H]32)o1`, the Percent Effect was determined as 13.2%.
Regarding `Cn1ccnc1CC1CCCN(C(=O)Nc2cccn(C)c2=O)C1` (centres undefined), the Percent Effect worked out at 17.3%.
For `O=C(NCCNc1cncc(Br)c1)c1ccc(O)cc1`, the Percent Effect worked out at 42.5%.
Consider `Cn1nc2c(cc1=O)CN(Cc1coc(-c3ccc(F)cc3)n1)CC2`, for which the Percent Effect was 90.3%.
The result for `CCCOCC1CCN(C(=O)Cn2cccc(OC)c2=O)C1` (centres undefined) reads 97.4%.
The figure for `Cc1ccc(N2CCCC(N(C)c3nn4cc(C)nc4s3)C2)nn1` (centres undefined) is 15.9%; for `NCc1ccnc(Oc2ccccc2)c1` it is 59%.
As for `CCCN(C(=O)c1cnccn1)c1nc2c(s1)CCc1c-2cnn1C`, the Percent Effect was determined as 94.8%.
On to `CN(C)C(=O)N1C[C@@H](C(=O)NCc2ccco2)C[C@H]2OCC[C@H]21`, for which the Percent Effect was determined as 0%.
With `CC(=O)N(Cc1noc(C)n1)C1CCN(Cc2ccccc2C#N)C1` (centres undefined), the Percent Effect turned out to be 2.7%.
The result for `COc1cccn(CC(=O)N2CCCC3(CCCO3)CC2)c1=O` (centres undefined) reads 101%; that for `CN(C)CCn1c(=O)oc2ccc(NC(=O)C3CCCO3)cc21` (centres undefined), 53.4%.
The figure for `O=C(NCc1cccnc1)[C@H]1C[C@@H]2CCN(c3ccncn3)C[C@H]2O1` is 15.3%.
The result for `COc1ccccc1C1(CNCc2cccc(O)c2)CCOCC1` reads 109%.
With `Cc1cc(N2CCN(CCO)CC2)nc(-c2ccncc2)n1`, the Percent Effect is 20%.
The result for `Cc1noc(C)c1CNc1cccc(C(=O)N2CCCC(O)C2)c1` (centres undefined) reads 27.4%; that for `O=C(c1cnccn1)N1CCN2C[C@H](OCC3CC3)C[C@H]2C1`, 15.1%.
The figure for `CNc1cc2c(nn1)CCN(C(=O)c1cc(F)cc(F)c1)C2` is 21.3%.
The figure for `CS(=O)(=O)NC1CCN(C(=O)c2ccc(F)cc2)CC1` is 28.1%; for `O=C(c1ccoc1)N1CC[C@@H]2O[C@H](COCc3ccccn3)CC[C@@H]21` it is 7.52%.
Take `CCc1ncc2c(n1)CN(c1nnc(C)c(C)c1C#N)CC2`: the Percent Effect stood at 12%.
The figure for `CCO[C@H]1CC[C@H]2[C@@H]1OCCN2C(=O)COc1ccccc1` is 19.1%.
`CNc1nc2c(s1)C(c1cccc(F)c1F)CC(=O)N2` (centres undefined): the Percent Effect is 45.7%.
The result for `O=c1c2cnc(N3CCOCC3)nc2ccn1-c1ccccc1` reads 50%.
The result for `O=C(Cc1csc(-c2ccco2)n1)N1CCN(c2cnccn2)CC1` reads 56.8%.
The result for `Cc1cc2nc(SCC(=O)N3CCCCC3)n(C)c(=O)c2[nH]1` reads 10.5%; that for `O=C1CCC(C(=O)Nc2ccc(=O)n(Cc3ccccc3Cl)c2)N1` (centres undefined), 20.5%.
For the compound `COc1ccccc1N1CCC(CNCc2cccc(O)c2)C1` (centres undefined), the Percent Effect is 21.4%.
The result for `O=C(Nc1cccn(Cc2ccc(F)cc2)c1=O)c1cnc[nH]1` reads 27.4%; that for `CNC(=O)[C@@]12CCO[C@@H]1CCN(S(=O)(=O)c1ccc(C)cc1)C2`, -5%.
The result for `CCS(=O)(=O)N1C[C@H]2C[C@H](C(=O)N(C)C)[C@@H](C1)O2` reads 6.57%.
The result for `CCOc1nnc(CN(C)C2CCCN(c3ccc(C)nn3)C2)s1` (centres undefined) reads 27%; that for `Cc1ccc(CN2CC[C@H]3C[C@@H](c4nc(C5CC5)cs4)O[C@@H]3C2)o1`, 19.8%; that for `Cc1nccn1-c1nccnc1C1CCCN(C2CCCC2)C1` (centres undefined), -4.2%.
For the compound `Cc1ccc(C(=O)N2CC[C@@]3(O)CCN(C(=O)N(C)C)C[C@H]3C2)cc1Cl`, the Percent Effect came to -2.13%.
In the case of `COc1ccsc1C(=O)Nc1cc(Br)c(=O)n(C)c1`, the Percent Effect is 109%.
The figure for `COc1cc(C(=O)N2CCO[C@H]3[C@H](OCC4CC4)CC[C@@H]32)ccc1F` is 12.1%; for `CN(C)S(=O)(=O)N1C[C@@H]2CC[C@H](C1)N(CCC(=O)NCc1ccco1)C2` it is 13.6%; for `Cn1nc2c(cc1=O)CN(Cc1ccc(-n3cccn3)cc1)CC2` it is 33.3%.
The result for `CC(Nc1nc(-c2ccccc2)nc2c1CCNCC2)c1nccs1` (centres undefined) reads 19.7%; that for `Cn1cc(CNc2cnn(CCO)c2)c(-c2ccncc2)n1`, 21.9%.
The figure for `Cc1nnc([C@@]23CCO[C@@H]2CCN(Cc2cccc4ccccc24)C3)o1` is 5.94%.
Consider `Cc1cnc(CNCc2cnc(-c3ccccc3C)s2)cn1`, for which the Percent Effect turned out to be 11.7%.
In the case of `Cc1ccccc1CCC1CCCN(C(=O)Cc2cc(=O)[nH]c(N)n2)C1` (centres undefined), the Percent Effect is 18.3%.
The figure for `C=Cc1cccc(CN2C[C@H]3CC[C@@H]2CN(Cc2c(C)noc2C)C3)c1` is 27.4%; for `COCCNC(=O)[C@H]1C[C@@H]2CCN(c3nncs3)C[C@H]2O1` it is 5.77%; for `CN1CCO[C@@H]2CN(C(=O)Cc3cccs3)CC[C@@H]2C1` it is 2.73%.
The result for `O=C(NC1CCC1)[C@@H]1CCO[C@@H]2CCN(CCc3ccccc3)C[C@H]21` reads 15.4%.
The result for `COCCCN1CCc2cncnc2C1` reads 50.6%; that for `CC1=C(C#N)C(=O)NC(=O)/C1=C\c1c(C)nn(-c2ccccc2)c1O`, 43.3%.
In the case of `CN(C(=O)c1cccnc1)C1CCCN(CCc2ccccc2)C1` (centres undefined), the Percent Effect stood at -1.64%.
The figure for `CC(C)C(=O)N1CC[C@H]2N(C)CC[C@@]2(C(=O)Nc2cccnc2)CC1` is 8.11%; for `c1cc(-c2ccc3c(c2)C2(CC3)CCN(c3nncs3)CC2)ccn1` it is 74.2%.
The figure for `COc1cccc(CN2CC3(CCNCC3)CCC2=O)c1OC` is 8.57%.
The figure for `CC(C)(C)c1cc(NC(=O)CN2CCn3c(nnc3C3CC3)C2)on1` is 1.79%.
As to `COc1cc(F)c(S(=O)(=O)Nc2cnc(O)cc2C)cc1OC`, the Percent Effect amounted to 97.6%.
The figure for `CCc1ncc2c(n1)CN(Cc1nc(-c3ccccn3)no1)CC2` is 22.7%.
The result for `Cc1cccnc1NC(=O)NCc1ccc(N2CCNC(=O)C2)cc1` reads 84.9%.
The result for `CCN1CCN(Cc2c(-c3ccco3)[nH]c3ncccc23)CC1` reads 4.35%; that for `O=C1CC(c2cccnc2)c2c(c(C(=O)O)cn2-c2ccccc2F)N1` (centres undefined), 20.6%.
As to `Cc1nc(CN2CCc3nn(C)c(=O)cc3C2)oc1C`, the Percent Effect was 14.9%.
In the case of `COc1ccc(-n2c(CCC(=O)O)nc3ccccc32)cc1CO`, the Percent Effect worked out at 60%.
The figure for `COc1cccc(CN2C[C@@H]3CC[C@@](O)(c4ccccn4)[C@@H]3C2)c1OC` is 0%.
The figure for `CC1=N[C@@]2(CC[C@@H]3CN(S(=O)(=O)N(C)C)C[C@@H]32)C(=O)N1CC(C)C` is 9.02%; for `Cn1nccc1C(=O)N1C[C@@H]2CC[C@H](Oc3cccc(F)c3)[C@@H]2C1` it is 18%; for `COCCN1CCN(Cc2ccc(C(C)=O)cc2)[C@H]2CS(=O)(=O)C[C@H]21` it is 22.2%.
The result for `O=C(NC1CC1)[C@@H]1C[C@@H]2CCN(Cc3ccccc3)C[C@H]2O1` reads 23%; that for `Cc1ccc(NS(=O)(=O)c2cnn(-c3ccccc3)c2)c(C(=O)O)c1`, 69.6%.
Regarding `Cc1nc(CN2CCc3nc(NC(C)C)nc(C)c3C2)cs1`, the Percent Effect is 47.9%.
The result for `COc1cnc(N2CCN(C)CC2)nc1-c1ccnn1C` reads 13.7%.
The result for `Cc1nc(N2CCCC2)nc2c1CCN(C(=O)C1CCCCC1)CC2` reads 23.1%.
The figure for `O=C([C@@H]1C[C@@H]2CCN(C3CCOCC3)C[C@@H]2O1)N1CCOCC1` is 8.33%.
For the compound `COCCc1ncc(-c2c(C#N)c(N)nc3c2CCc2[nH]ccc2-3)cn1`, the Percent Effect is 103%.
The result for `O=C(O)c1ccccc1-c1ccc(CN2CC(c3ccncn3)C2)o1` reads 29.4%; that for `O=C(c1ccc(F)cc1)N1C[C@H]2CCC[C@@]2(COCc2ccncc2)C1`, 18.6%.
Turning to `O=C1C[C@H]2[C@@H](CCN2C(=O)Cc2ccccc2)N1Cc1cccnc1`, the Percent Effect worked out at 9.62%.
The result for `CN(C)CCN1C(=O)CC[C@@H]2[C@H]1CCN2C(=O)c1ccc(C#N)cc1` reads 17.1%; that for `Cn1cc(NC(=O)NCc2ccsc2)ccc1=O`, 126%; that for `Cc1nnc(NC(=O)NCc2ccoc2)s1`, 7.69%.
The result for `Cc1nc(CN2C[C@@H]3CN(C(=O)NC(C)C)C[C@@H]3C2=O)cs1` reads 2.94%.
For `COCC1CCN(C(=O)c2cc(-c3ccco3)nc3c(Cl)cccc23)C1` (centres undefined), the Percent Effect was 11.7%.
The result for `Cn1cc(CNc2cnn(CC3CCCO3)c2)c(-c2ccncc2)n1` (centres undefined) reads 30.7%; that for `Cc1cccc(=O)n1CCCNc1nc(N(C)C)nc2c1CCNC2`, 35.3%.
The figure for `COCC1(CNC(=O)[C@@]23CNC[C@@H]2CN(C2CCCC2)C3)CC1` is 12.8%; for `CCS(=O)(=O)N1CC[C@@H]2[C@H](CC1)N(CC(C)C)CCS2(=O)=O` it is 10.5%.
As for `CNC1CCN(C2CCN(c3ccc(-c4ccco4)cc3)CC2)CC1`, the Percent Effect worked out at 42.1%.
The result for `CNC(=O)[C@@]12CCO[C@@H]1CCN(S(=O)(=O)c1cc(C)cc(C)c1)C2` reads 13%.
The figure for `CCn1nc2c(cc1=O)CN(Cc1nc(-c3ccccn3)no1)CC2` is 85.1%; for `CC(C)c1nnc(NC(=O)N2CCN(C)CC2c2ccccc2)s1` (centres undefined) it is 4.17%.
The figure for `c1ccc(-n2cc(CNCC3CCCN3c3cccnn3)cn2)cc1` (centres undefined) is 21.9%; for `Cc1cc(O)ccc1-c1cc(-c2cnn(C)c2C2CC2)c(C#N)c(N)n1` it is 29.1%.

(Values after ChEMBL document CHEMBL3988442, “University of Dundee, Small-Polar-MMV Screening Library” (2021).)
